From the supplement of paper PMC11732987, “Enantioselective OTUD7B fragment discovery through chemoproteomics screening and high-throughput optimisation” (Communications Chemistry, 2025)

Columns and labels:
Assay in all cases: log2 ratio of Biotin-Ahx-Ub-VS probe labelling (fragment/DMSO); higher = less target engagement (more negative = stronger competition), active = hit call of the paper (q ≤ 0.05, log2 ratio ≤ -1)
Conditions in all cases: compound concentration: 200 uM; treatment time: 3 h
USP19 = biological target: T1, USP19 (UniProt O94966)
T1 sequence (whole entry): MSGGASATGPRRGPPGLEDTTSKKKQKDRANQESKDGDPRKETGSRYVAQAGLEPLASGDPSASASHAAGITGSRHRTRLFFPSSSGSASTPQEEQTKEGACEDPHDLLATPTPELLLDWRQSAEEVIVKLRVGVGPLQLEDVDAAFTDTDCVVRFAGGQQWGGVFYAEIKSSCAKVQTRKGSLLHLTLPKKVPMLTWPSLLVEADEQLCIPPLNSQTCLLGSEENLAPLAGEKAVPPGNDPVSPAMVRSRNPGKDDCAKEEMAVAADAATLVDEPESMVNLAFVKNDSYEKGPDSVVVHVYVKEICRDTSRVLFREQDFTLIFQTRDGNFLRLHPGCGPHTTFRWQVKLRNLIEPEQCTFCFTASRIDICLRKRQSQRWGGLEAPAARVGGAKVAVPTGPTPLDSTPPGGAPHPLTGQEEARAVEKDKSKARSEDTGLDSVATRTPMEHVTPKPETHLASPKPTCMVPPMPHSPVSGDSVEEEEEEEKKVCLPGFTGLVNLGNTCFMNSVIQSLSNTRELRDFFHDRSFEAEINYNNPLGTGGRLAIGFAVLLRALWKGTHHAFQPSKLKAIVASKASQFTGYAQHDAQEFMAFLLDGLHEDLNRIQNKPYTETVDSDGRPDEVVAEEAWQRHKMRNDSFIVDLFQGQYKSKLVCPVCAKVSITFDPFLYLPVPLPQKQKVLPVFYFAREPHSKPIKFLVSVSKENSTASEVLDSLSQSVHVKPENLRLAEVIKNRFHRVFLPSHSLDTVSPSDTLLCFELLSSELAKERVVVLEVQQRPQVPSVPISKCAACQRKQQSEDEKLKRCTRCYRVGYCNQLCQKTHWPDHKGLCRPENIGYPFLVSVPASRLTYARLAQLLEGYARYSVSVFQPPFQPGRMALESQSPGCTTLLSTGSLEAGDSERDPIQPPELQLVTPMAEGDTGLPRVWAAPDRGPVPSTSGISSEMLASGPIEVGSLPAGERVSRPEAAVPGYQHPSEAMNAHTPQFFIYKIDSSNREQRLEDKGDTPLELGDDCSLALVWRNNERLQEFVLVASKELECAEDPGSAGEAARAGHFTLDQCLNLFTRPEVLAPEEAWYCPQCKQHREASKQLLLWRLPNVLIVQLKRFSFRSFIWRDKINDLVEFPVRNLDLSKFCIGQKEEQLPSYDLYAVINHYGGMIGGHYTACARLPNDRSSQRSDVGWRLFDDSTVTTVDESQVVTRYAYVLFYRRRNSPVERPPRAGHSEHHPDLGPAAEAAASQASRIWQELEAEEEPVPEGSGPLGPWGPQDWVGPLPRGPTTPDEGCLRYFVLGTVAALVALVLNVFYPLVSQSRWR
Outline: (§1)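 HEK293T lysate, 495 µg per sample in Tris/CHAPS/IGEPAL buffer with protease inhibitors, was treated in triplicate with fragment at 200 µM or vehicle for 3 h and then with Biotin-Ahx-Ub-VS at 0.5 µM final for 1 h. Labelled DUBs were NeutrAvidin-enriched, digested with LysC and trypsin, and run by diaPASEF LC-MS/MS. Spectronaut label-free quantities were global-median-normalised, and values are average log2 fragment/vehicle ratios by unpaired t-test on proteins with ≥2 unique peptides.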

USP22 = biological target: T2, USP22 (UniProt Q9UPT9)
T2 sequence (whole entry): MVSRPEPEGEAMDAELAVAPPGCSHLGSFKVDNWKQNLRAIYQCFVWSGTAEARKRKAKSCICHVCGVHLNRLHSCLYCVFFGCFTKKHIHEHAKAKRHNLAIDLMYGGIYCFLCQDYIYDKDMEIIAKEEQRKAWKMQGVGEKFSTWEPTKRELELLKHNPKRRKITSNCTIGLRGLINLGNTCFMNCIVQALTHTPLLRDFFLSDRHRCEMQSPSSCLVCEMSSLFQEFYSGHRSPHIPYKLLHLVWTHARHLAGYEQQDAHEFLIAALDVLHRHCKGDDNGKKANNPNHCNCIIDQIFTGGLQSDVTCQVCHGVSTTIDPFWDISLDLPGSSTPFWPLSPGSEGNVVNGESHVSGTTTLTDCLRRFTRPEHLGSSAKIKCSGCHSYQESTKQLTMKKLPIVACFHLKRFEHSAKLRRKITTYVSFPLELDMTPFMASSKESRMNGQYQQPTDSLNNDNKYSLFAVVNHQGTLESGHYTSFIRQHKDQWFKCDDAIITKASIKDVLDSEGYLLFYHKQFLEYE
Outline: as §1

USP24 = USP24 (UniProt Q9UPU5)
Outline: as §1

USP25 = biological target: T3, USP25 (UniProt Q9UHP3)
T3 sequence (whole entry): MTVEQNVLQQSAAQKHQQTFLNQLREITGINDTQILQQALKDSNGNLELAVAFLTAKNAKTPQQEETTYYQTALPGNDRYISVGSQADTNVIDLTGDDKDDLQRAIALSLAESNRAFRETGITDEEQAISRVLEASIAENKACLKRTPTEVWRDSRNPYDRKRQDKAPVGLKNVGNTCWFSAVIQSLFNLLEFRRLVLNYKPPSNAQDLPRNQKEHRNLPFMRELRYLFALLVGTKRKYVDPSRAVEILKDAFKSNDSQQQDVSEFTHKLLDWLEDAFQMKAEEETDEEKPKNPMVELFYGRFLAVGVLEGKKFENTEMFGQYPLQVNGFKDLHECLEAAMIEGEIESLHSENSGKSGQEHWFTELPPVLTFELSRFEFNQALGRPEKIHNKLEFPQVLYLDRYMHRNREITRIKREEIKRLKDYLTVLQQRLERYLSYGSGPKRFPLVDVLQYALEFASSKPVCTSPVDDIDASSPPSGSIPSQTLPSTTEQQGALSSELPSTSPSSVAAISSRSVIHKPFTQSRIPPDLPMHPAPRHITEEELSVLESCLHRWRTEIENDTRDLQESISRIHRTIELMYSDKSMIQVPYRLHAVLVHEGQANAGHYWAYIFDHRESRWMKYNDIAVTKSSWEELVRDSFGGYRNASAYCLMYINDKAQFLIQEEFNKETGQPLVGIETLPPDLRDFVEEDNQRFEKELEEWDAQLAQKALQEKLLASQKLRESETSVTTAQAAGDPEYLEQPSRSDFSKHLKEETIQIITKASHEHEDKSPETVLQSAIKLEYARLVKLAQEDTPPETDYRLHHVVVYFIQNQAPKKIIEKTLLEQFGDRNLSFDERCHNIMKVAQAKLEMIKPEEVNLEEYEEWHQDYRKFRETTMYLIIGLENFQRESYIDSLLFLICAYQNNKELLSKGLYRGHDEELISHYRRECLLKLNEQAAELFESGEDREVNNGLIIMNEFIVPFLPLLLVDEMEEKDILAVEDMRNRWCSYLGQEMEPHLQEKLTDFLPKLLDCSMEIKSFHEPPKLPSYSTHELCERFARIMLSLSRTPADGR
Outline: as §1

USP28 = biological target: T4, USP28 (UniProt Q96RU2)
T4 sequence (whole entry): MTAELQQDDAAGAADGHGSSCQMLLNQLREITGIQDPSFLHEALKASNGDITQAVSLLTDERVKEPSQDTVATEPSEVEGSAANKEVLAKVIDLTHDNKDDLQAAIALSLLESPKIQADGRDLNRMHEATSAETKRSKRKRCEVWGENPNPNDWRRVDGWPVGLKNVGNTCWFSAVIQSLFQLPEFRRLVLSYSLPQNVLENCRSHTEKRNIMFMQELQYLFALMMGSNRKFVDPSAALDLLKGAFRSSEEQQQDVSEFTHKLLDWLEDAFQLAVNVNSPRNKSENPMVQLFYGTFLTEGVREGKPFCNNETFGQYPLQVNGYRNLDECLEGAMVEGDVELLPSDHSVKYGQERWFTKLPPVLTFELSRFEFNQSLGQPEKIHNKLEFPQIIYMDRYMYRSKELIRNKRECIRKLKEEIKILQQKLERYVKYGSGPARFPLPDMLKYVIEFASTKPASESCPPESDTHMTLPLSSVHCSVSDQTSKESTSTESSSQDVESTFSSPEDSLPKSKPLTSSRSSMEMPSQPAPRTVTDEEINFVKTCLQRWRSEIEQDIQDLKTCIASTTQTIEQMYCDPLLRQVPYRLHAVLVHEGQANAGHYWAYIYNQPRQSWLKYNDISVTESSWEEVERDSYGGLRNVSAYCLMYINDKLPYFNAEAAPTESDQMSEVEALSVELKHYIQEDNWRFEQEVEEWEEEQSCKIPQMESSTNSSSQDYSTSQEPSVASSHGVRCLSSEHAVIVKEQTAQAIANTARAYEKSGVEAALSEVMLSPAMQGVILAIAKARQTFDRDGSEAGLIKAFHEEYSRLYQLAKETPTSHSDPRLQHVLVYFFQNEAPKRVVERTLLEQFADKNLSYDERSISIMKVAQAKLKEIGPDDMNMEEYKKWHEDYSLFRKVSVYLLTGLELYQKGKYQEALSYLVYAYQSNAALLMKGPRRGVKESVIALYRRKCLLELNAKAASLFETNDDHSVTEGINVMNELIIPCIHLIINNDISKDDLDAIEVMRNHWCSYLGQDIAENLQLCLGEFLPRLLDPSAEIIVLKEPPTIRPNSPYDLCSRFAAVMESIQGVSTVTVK
Outline: as §1

Measured: log2 ratio of Biotin-Ahx-Ub-VS probe labelling

Chain of USP24 (Q9UPU5 whole entry): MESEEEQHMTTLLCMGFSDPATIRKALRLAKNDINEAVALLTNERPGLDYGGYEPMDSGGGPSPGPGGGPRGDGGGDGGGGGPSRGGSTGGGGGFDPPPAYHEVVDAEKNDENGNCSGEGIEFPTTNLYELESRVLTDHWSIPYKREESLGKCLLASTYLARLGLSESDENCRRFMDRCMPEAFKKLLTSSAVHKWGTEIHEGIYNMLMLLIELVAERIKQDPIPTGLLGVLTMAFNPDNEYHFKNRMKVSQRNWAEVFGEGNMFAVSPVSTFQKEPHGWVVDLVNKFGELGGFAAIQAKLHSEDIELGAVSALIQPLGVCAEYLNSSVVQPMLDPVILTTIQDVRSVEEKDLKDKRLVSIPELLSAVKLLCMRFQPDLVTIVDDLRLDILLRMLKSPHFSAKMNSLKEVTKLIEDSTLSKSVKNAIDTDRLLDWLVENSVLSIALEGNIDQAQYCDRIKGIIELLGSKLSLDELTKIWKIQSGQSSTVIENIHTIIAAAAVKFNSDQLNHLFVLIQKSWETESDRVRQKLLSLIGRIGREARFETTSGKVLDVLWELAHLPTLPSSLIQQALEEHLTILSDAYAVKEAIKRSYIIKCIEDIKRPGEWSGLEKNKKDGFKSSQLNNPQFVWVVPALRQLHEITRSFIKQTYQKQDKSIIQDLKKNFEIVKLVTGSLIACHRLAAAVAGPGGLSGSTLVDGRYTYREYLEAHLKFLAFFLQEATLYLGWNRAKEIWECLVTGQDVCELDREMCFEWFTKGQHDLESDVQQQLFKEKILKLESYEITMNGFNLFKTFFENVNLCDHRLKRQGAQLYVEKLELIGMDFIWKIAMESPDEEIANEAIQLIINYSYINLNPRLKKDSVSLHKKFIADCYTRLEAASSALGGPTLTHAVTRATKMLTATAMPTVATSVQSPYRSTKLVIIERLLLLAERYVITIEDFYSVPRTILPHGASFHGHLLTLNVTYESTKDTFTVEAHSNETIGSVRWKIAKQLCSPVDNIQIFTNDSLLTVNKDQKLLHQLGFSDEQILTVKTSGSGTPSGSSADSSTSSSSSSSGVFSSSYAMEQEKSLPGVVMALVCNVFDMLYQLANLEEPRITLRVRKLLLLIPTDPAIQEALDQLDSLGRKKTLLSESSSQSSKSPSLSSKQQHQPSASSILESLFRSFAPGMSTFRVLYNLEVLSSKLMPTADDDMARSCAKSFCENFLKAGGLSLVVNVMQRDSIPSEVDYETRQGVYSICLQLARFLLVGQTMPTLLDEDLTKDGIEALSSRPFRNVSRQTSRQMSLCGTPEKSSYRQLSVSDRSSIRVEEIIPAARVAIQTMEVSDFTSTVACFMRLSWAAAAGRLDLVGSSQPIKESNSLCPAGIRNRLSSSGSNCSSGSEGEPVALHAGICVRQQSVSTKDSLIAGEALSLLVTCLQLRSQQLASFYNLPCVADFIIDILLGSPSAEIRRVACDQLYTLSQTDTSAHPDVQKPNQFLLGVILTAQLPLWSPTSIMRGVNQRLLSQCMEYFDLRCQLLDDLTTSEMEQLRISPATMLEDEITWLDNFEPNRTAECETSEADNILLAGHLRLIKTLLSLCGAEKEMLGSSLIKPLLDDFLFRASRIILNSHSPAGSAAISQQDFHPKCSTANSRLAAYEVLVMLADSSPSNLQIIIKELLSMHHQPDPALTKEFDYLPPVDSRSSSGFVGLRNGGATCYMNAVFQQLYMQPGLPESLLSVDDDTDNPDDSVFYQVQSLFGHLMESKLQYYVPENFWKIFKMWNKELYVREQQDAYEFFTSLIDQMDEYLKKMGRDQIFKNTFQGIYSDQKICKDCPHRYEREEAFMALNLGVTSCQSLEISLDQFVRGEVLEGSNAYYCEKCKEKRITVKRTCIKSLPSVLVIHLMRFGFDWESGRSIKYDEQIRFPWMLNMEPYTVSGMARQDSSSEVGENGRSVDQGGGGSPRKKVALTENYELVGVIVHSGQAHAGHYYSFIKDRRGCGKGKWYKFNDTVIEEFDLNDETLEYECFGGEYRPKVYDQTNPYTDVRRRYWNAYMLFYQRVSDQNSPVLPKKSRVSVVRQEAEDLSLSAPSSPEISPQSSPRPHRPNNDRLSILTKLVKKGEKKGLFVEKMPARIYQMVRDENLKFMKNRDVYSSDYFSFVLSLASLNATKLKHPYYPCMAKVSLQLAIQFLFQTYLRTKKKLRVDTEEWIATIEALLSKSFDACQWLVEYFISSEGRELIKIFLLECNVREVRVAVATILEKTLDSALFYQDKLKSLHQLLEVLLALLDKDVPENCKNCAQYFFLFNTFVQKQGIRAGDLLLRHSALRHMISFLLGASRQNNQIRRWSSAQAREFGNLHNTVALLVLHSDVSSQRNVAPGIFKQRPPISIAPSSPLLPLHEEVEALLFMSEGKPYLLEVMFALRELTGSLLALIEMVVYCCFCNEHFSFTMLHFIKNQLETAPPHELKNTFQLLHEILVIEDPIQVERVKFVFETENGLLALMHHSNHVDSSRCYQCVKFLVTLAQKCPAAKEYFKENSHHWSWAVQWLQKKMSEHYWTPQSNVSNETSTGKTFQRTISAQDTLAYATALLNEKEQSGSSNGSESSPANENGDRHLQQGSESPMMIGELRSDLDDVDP

Cl.O=C(CCl)NC1(c2ncccn2)CCC1
inactive: USP19 0.0868 | USP22 0.221 | USP24 0.06 | USP25 -0.18 | USP28 -0.0581
